# In all, about 5,900 compounds went through this assay and about 140 (2.4%) were called active. The sample as a whole holds a higher share of actives than the screen did. Values without a mark were called inactive. Rule as the data show it: active = binding response below about 16% or above about 210%; inactive = in between.
# Target: Mitogen-activated protein kinase kinase kinase 2 (Homo sapiens) (UniProt Q9Y2U5)
# Test: modulators of MEK5 binding to wildtype MEKK2, confirmation, biochemical, single concentration, multiplex bead flow cytometry (AID 1892)
# Conditions: Alexa488-MEK5 binding to MEKK2 WT, at 10 µM, actives lie on both sides
row,SMILES,binding response (% of control)
1,CC1CCN(C2=NC(=O)/C(=C/c3cn[nH]c3-c3ccccc3)S2)CC1,94%
2,FC(F)(F)c1nc(-c2ccccc2)ncc1-c1nnnn1-c1ccccc1,96%
3,CN(C)CCCNC(=O)/C=C/c1ccc(OCc2c(F)cccc2Cl)cc1,150%
4,O=C(c1ccc(Br)o1)N(c1ccccn1)C1CCCCC1,101%
5,Cn1c(=NC(=O)CSCC(=O)N2CCCCC2)sc2ccccc21,103%
6,COc1cccc(Nc2ncccc2C(=O)O)c1,97%
7,COc1cccc(OCC(=O)NNC(=O)c2cnccn2)c1,98%
8,COc1cccc(/C(C)=N/Nc2ncc(Cl)cc2Cl)c1,100%
9,COc1ccc(S(=O)(=O)N2CN(CCc3ccc(OC)c(OC)c3)c3nc4ccccc4nc32)cc1,96%
10,O=C(OCC1O[C@@H](OC(=O)c2cc(O)c(O)c(O)c2)[C@@H](OC(=O)c2cc(O)c(O)c(O)c2)[C@@H](OC(=O)c2cc(O)c(O)c(O)c2)[C@@H]1OC(=O)c1cc(O)c(O)c(O)c1)c1cc(O)c(O)c(O)c1 (some centres not stated),-1% [inhibitor] (active)
11,COc1cc(-c2nnc(Cn3cc(C(F)(F)F)ccc3=O)o2)cc(OC)c1OC,103%
12,c1ccc(CN2CCC(N=C3NN=C(c4ccc5c(c4)OCCO5)CS3)CC2)cc1,164%
13,CN1C(=O)/C(=C\c2ccc(-c3ccccc3)o2)SC1=S,23%
14,COc1ccccc1N=C(C)C1=C(O)COC1=O,106%
15,CN(C)c1ccc(/C=C2\NC(=S)N(Cc3ccccc3)C2=O)cc1,86%
16,C/C(=N\NC(=O)CNC(=O)C(c1ccccc1)c1ccccc1)c1ccc(C)cc1,106%
17,CCN(CC)C(=O)CC(c1ccc2c(c1)OCO2)c1c(OC)cc(OC)c2c(-c3ccccc3)cc(=O)oc12 (configuration not stated),99%
18,COc1ccc(C(=O)NCC(=O)N/N=C/c2ccc([N+](=O)[O-])o2)cc1OC,92%
19,CCCN(CCC)c1nc2c(C)cccn2c(=O)c1/C=C1/SC(=S)N(Cc2ccco2)C1=O,85%
20,O=C(Cc1cccs1)N/N=C/c1ccc(OCc2ccccc2)cc1,101%
21,COCC(C)NC(=O)COc1nncc2ccccc12 (configuration not stated),96%
22,Cc1cn(COC/C=C/c2ccccc2)c(=O)[nH]c1=O,103%
23,Cc1cccc(-c2ncc(CN3CCC(CO)(CCCc4ccccc4)CC3)cn2)c1,131%

row,SMILES,binding response (% of control)
1,CCn1cc(CN2CCC(C(=O)Nc3cccc(-c4cccc(Cl)c4)c3)CC2)cn1,182%
2,Cc1cc(C)nc(-n2ncc3c2CC(c2ccc(C(C)C)cc2)CC3=O)n1 (configuration not stated),102%
3,CC1(C)OC(=O)N2CCc3ccccc3C21C (configuration not stated),101%
4,C[C@H]1CCC(=O)N([C@H](CSc2ccccc2)Cc2ccccc2)CC1,111%
5,Cc1c(C#N)c2ncn(CC#N)c(=O)c2n1-c1ccccc1,99%
6,CCOc1ccc(S(=O)(=O)N(CC(=O)O)c2ccccc2)cc1,103%
7,Cc1ccc(NC(=S)N(CCCN2CCCC2)Cc2cccn2Cc2ccc(Cl)cc2)cc1,160%
8,CCN(CC)CCOc1ccc2c(c1)C(=NNC(=O)c1ccccn1)c1cc(OCCN(CC)CC)ccc1-2,210% (active)
9,CCOC(=O)c1sc2nc(C)nc(SCC(N)=O)c2c1C,102%
10,O=C(O)CCCC(=O)Nc1ccc(Oc2cccc(C(F)(F)F)c2)nc1,106%
11,Cc1ccc(C(=O)N/C(=C/c2ccco2)C(=O)NCCc2c[nH]c3ccccc23)cc1C,101%
12,COc1cccc(OC)c1C(=O)Nc1ccc(Cc2ccncc2)cc1,100%
13,COc1ccc(CC(=O)N2N=C(C)CC2(O)C(F)(F)F)cc1 (configuration not stated),96%
14,COc1ccc(S(=O)(=O)Nc2ccc3oc(C)c(C(C)=O)c3c2)cc1,95%
15,O=C(NC1CCN(Cc2ccccc2)CC1)c1cc(Br)c(Br)[nH]1,128%
16,O=C(CC1SCCNC1=O)Nc1ccc(Cl)c(Cl)c1 (configuration not stated),104%
17,CCOC(=O)N1CCN(CC(=O)n2c(C)c(C)c3ccccc32)CC1,93%
18,O=C(NCCCN1CCCCCC1)C1CC(=O)N(C2CCCC2)C1 (configuration not stated),1% [inhibitor] (active)
19,COc1ccccc1OCCNCC(O)COc1cccc2[nH]c3ccccc3c12 (configuration not stated),159%
20,COc1cc(Br)c(-c2sc(Nc3ccccc3)n[n+]2-c2ccccc2)cc1OC,134%
21,CCCn1c(=N)n(CC(=O)c2ccc(Cl)c(Cl)c2)c2ccccc21,144%
22,O=C(NCCC1=CCCCC1)c1ccc(Cl)c([N+](=O)[O-])c1,105%
23,CCCCCCCCCCOC(=O)Cn1c(COc2cccc(OC)c2)[n+](C)c2ccccc21,257% (active)

row,SMILES,binding response (% of control)
1,CCOc1nnc(C)c2c(C)n(-c3cccc(Cl)c3)nc12,86%
2,Cc1ccc2c(C)c(C(=O)N3CCN(c4ccncc4)CC3)oc2c1C,161%
3,Cc1ccc(N(CCC(=O)O)S(=O)(=O)c2cccc(C(F)(F)F)c2)cc1,102%
4,CCCCCCCCCCOC(=O)Cn1c(COc2ccc(C)cc2)[n+](C)c2ccccc21,217% (active)
5,COc1ccc(C(=O)C[n+]2ccc(C)cc2)cc1,104%
6,CCOc1cc(C(=O)OCC(=O)Nc2cccc(C)c2)ccc1OCC(=O)N1CCOCC1,106%
7,O=C(O)CC(Cc1ccccc1)C(=O)Nc1ccc([N+](=O)[O-])cc1 (configuration not stated),96%
8,C#CCOCCOCCOCCNc1nc(N2CCN(C(=O)C([C@@H](C)CC)n3cc(C(N)COC(=O)C(F)(F)F)nn3)CC2)nc(N2CCN(C(=O)[C@H](CCCCN)n3cc(C(N)CC(C)C)nn3)CC2)n1 (some centres not stated),191%
9,Cc1cccc(/C=N/NC(=O)CNc2cccc3ccccc23)n1,103%
10,COc1ccc(SC[C@H](Cc2ccccc2)N2CCN(CCc3ccccc3)CCC2=O)cc1,129%
11,COc1cccc(/C=N\NC(=O)C2=NNC(=O)C2C)c1O (configuration not stated),100%
12,COc1cccc(CNCCc2c[nH]c3ccccc23)c1OCc1ccccc1F,131%
13,Cn1ccc(=Nc2ccc(NC(=O)c3ccc(N=c4ccn(C)c5ccc([N+](=O)[O-])cc45)cc3)cc2)cc1,152%
14,O=C(O)C1CCN(c2ccc([N+](=O)[O-])cc2[N+](=O)[O-])CC1,103%
15,N=C1/C(=C/c2cccn2-c2cccc([N+](=O)[O-])c2)C(=O)N=C2SC=CN12,99%
16,COc1ccc(NC(=O)Cn2nnc(C(=O)NCCc3ccc(OC)c(OC)c3)c2N)cc1,98%
17,COc1ccc(CCNC(=O)CSc2nnc3ccc(-c4ccncc4)nn23)cc1,102%
18,CCOC(=O)CN(C)S(=O)(=O)c1ccc(-c2cc(C(=O)OC)sc2C(F)(F)F)cc1,101%
19,O=c1c(/C=N/O)coc2ccc(Cl)cc12,100%
20,Cc1nn(-c2ccccc2)c(C)c1NC(=O)CCl,95%
21,Cc1nc2cc(S(=O)(=O)C(F)(F)F)ccc2s1,106%
22,CCO[C@H]1OC(C(=O)N2CCOCC2)=C[C@@H](c2ccc3c(c2)OCO3)[C@@H]1CCCO,101%
23,Clc1ccc(-c2nnc(SCc3nc4ccccc4s3)o2)cc1,98%

row,SMILES,binding response (% of control)
1,CN(C)CCCN(C(=O)COc1ccccc1)c1nc2c(Cl)cccc2s1,133%
2,CN(C)CCCN(C(=O)c1ccc(S(=O)(=O)N2CCCc3ccccc32)cc1)c1nc2ccc(F)cc2s1,198%
3,CCOC(=O)c1cc2c(nc1NC(=S)Nc1ccccc1)CC(C)(CC)OC2 (configuration not stated),101%
4,O=C(NCC1CCCCC1)c1cc(S(=O)(=O)N2CCCCC2)ccc1N1CCOCC1,87%
5,O=C(CN1CCN(C(=O)c2ccco2)CC1)Nc1ccc(Cl)c(C(F)(F)F)c1,112%
6,Cc1ccc(S(=O)(=O)NC(=O)N2CCCC(C)(C)C2)cc1,101%
7,COc1ccc(-c2[nH]ncc2CN(C)Cc2c(C)n[nH]c2C)c(OC)c1,108%
8,CCOC(=O)c1c(Cc2ccc(Cl)cc2)c[nH]c1C,105%
9,O=C(CN1C(=O)c2cccnc2Oc2ccc(Cl)cc21)Nc1ccc(F)cc1,99%
10,CCNC(=O)CSc1nc(-c2ccccc2)cs1,99%
11,Cc1ccc(C(=O)NC(=S)Nc2ccc3[nH]c(=O)[nH]c3c2)cc1C,101%
12,CCCc1nnc(SCC(=O)N2C(C)CCCC2C)n1CC (configuration not stated),110%
13,COc1cc(-c2nc(-c3ccncc3)no2)cc(OC)c1OC,104%
14,O=C(Nc1cccnc1)c1cc(Cl)ccc1Cl,109%
15,Cc1ccccc1OCC(=O)Nc1ccc(N2CCN(C(=O)C(C)C)CC2)c(Cl)c1,93%
16,CCc1ccc(-c2nn(-c3ccccc3)cc2CSC(=N)N)cc1,210% (active)
17,CCOC(=O)c1c(-c2ccccc2)csc1NC(=S)NC(=O)c1ccccc1,102%
18,O=C(NCc1ccccc1Cl)NC(=O)c1csc([N+](=O)[O-])c1,104%
19,Cc1cccc(CN2CCC(CNC(=O)Nc3ccc(F)c(Cl)c3)CC2)c1,126%
20,N#C/C(=C\C1=C(N2CCOCC2)C(=C\c2ccccc2)/CC1)C(=O)Nc1ccccc1F,10% [inhibitor] (active)
21,N=c1c2c(-c3ccccc3)c(-c3ccccc3)n(Cc3ccccc3)c2ncn1CCCO,134%
22,CCN(CC)CCCNC(=O)c1ccc2c(=O)n(Cc3ccc4c(c3)OCO4)c(=S)[nH]c2c1,128%
23,O=C(Nc1ccn(Cc2ccccc2)n1)c1cccc(F)c1,105%
